# From PubChem
# hgDAF-12 ag: H. glycines DAF-12 receptor agonists, primary screen, cell-based, luminescence, HEK293, GAL4 fusion, UAS-luciferase. Nuclear hormone receptor DAF-12 (Heterodera glycines), GAL4 fusion. HEK293 GAL4-hgDAF12 UAS-luciferase reporter, agonist luminescence; normalized to butyrate control. actives 1.8% (n = 370,000). activation, % at 6.8 µM. AID 687014, 2013;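 active means activation above a cutoff set at the mean of all screened compounds plus 3 SD, cut at about 10% in these data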;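 further: 0% = DMSO wells and 100% = sodium butyrate wells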
# DAX1 inh-1: DAX1 (NR0B1) inhibitors on StAR promoter, primary screen, cell-based, luminescence, SF-1 (NR5A1), full-length DAX-1; actives 1.1% (n = 370,000); inhibition, % at 6.8 µM; AID 652010, 2013; HEK293T StAR-luciferase reporter, SF-1/DAX-1 repression relief;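 active means inhibition above the mean over all tested compounds plus 3 SD, cut at about 3.6% in these data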;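 further: 0% = DAX-1 cells with DMSO and 100% = cells lacking DAX-1 with DMSO; higher inhibition means more luminescence from relief of DAX-1 repression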
# DAX1 inh-2: DAX1 (NR0B1) inhibitors, primary screen, cell-based, HEK293, Gal4-DAX1, luciferase luminescence; inhibition, % at 6.75 µM; Nuclear receptor subfamily 0 group B member 1 (Homo sapiens), P51843; actives 0.99% (n = 340,000); HEK293 Gal4-DAX1 luciferase reporter;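 active means inhibition above the mean over all tested compounds plus 3 SD, cut at about 4.2% in these data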;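 further: 0% = DAX1-transfected cells with DMSO and 100% = empty-vector control cells with DMSO; inhibition shows as a rise in luminescence from relieved DAX1 repression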
# Target sequence (P51843 207-470 limits assumed): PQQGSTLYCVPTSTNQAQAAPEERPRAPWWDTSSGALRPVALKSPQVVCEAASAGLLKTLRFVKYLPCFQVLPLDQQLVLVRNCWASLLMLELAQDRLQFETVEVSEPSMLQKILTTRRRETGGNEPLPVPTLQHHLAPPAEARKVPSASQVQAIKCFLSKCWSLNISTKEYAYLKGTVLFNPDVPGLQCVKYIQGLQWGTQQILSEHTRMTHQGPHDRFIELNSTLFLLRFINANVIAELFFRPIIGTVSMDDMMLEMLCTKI
# hcDAF-12 act: H. contortus DAF-12 nuclear receptor activators, primary screen, cell-based, luminescence, HEK293, lit1-tk-luc reporter; HEK293 hcDAF-12 lit1-tk-luc reporter; 0% DMSO, 100% Δ7-dafachronic acid; activation, % at 6.8 µM; actives 1.4% (n = 370,000); AID 652067, 2013;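 active means activation above the mean of all tested compounds plus 3 SD, cut at about 5.5% in these data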;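 further: 100% = response to 3 µM Δ7-dafachronic acid high control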
# ssDAF12 agonist: S. stercoralis DAF-12 nuclear receptor activators, primary screen, cell-based, luminescence, HEK293, GRIP1 co-expression, lit1-tk-luc; Nuclear hormone receptor DAF-12 (Strongyloides stercoralis); HEK293 ssDAF-12/GRIP1 lit1-tk-luc reporter; % of 3 µM dafachronic acid response; activation, % at 6.8 µM; actives 1% (n = 370,000);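 active means activation above the mean over all tested compounds plus 3 SD, cut at about 0.9% in these data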;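 further: 0% = DMSO-only wells and 100% = 3 µM delta7-dafachronic acid wells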
# An asterisk follows results filed as active; nt = no result shown. Hits are enriched below; roughly 4.1% of the tested compounds scored in any of these assays.
SMILES,hgDAF-12 ag,DAX1 inh-1,DAX1 inh-2,hcDAF-12 act,ssDAF12 agonist
CC(c1ccccc1)c1nnc(NC(=O)Nc2ccccc2)s1 (stereo not drawn),3,1,-1,-1,-1
Clc1ccc(-c2ccc(SCc3ccccn3)nn2)cc1,7,1,1,2,1
COc1ccc(OC)c(/C=C(\C)C(=O)c2c(C)cc(C)[nH]c2=O)c1,0,0,2,0,0
COc1ccc(-c2cc(=O)oc3cc(OC(C)C(=O)NCc4ccccn4)ccc23)cc1 (stereo not drawn),-6,-1,3,3,-1
COc1ccccc1Nc1ncc(C(=O)Nc2ccc(OC)c(OC)c2)c2ccccc12,-1,0,-2,-3,-1
C=CCNCC(=O)N1N=C(c2ccc3ccccc3c2)CC1c1ccc(OC)cc1 (stereo not drawn),1,0,-1,-2,-1
Cc1cc(C)nc(NC(=O)Nc2ccc3c(c2)OCO3)c1,11*,1,3,4,-1
CCOC(=O)Cc1nnc(NC(=O)COc2ccc(OC)cc2)s1,-2,0,4.7*,3,-2
CC1(C)Cc2c(cnn2-c2ccc(F)cc2)C(NC(=O)C2CCC2)C1 (stereo not drawn),-1,4.3*,0,0,-1
O=C1C(Cl)=C(N2CCCCCC2)C(=O)N1c1ccc(Cl)cc1,-1,-1,0,-1,0
COC(=O)[C@]12C[C@H](CC(=O)NCc3ccc(C)o3)C(=O)N(Cc3ccc4c(c3)OCO4)C1=C[C@H](C(C)(C)C)O[C@@H]2C,0,-1,nt,-3,-1
C/C(=N/NC(=O)c1ccc(-c2ccccc2)cc1)c1cccc(O)c1,1,2,-1,1,-1
O=C(NNC1CCN(Cc2ccccc2)CC1)c1ccccc1,11*,3,0,-1,0
CCCCCCCCNC(=O)C1CSCCS(=O)(=O)N1Cc1ccc(OC)cc1 (stereo not drawn),-1,0,nt,3,-2
Cc1cc(NCc2ccccn2)n2ncc(-c3ccccc3)c2n1,12*,3,4.7*,5,1.3*
COc1cc(C(=O)Nc2nc3ccccc3[nH]2)cc(OC)c1OC,5,1,-1,0,-2
Cc1ccc(-n2c(CSc3nc(C)cc(C)n3)nnc2SCC(=O)NCc2ccco2)cc1,4,1,0,5.6*,0.9*
O=C(Nc1cccc(Br)c1)OC1CC2CC1[C@H]1CCCCN1C2 (stereo partly drawn),-1,-1,nt,0,0
COc1cc(OC)c(NC(=S)NCc2ccc(F)cc2)cc1Cl,-3,0,4.3*,-2,-2
COc1ccc(CN2C(=O)c3ccccc3C2c2nnnn2C(C)C)cc1 (stereo not drawn),-1,2,nt,0,-2
c1ccc(-c2nc3ccccc3n2C(c2ccccc2)c2nc3ccccc3[nH]2)cc1 (stereo not drawn),12*,4,nt,5,0
CC1CCN(C(=O)Cn2c(=O)oc3cc(S(=O)(=O)N4CCCCC4)ccc32)CC1,-1,2,4.9*,-1,-1
O=C(NC1CC(=O)c2sccc21)c1ccc(Cl)cc1Cl (stereo not drawn),10,3.7*,1,1,0
O=C(c1cc2ccccc2o1)N1CCN(Cc2nc3ccccc3s2)CC1,5,0,1,6.2*,1
Cc1ccc(C(=O)C[n+]2cccc3ccccc32)cc1,4,0,2,6.0*,1.7*
CCCCC(=O)Nc1ccc(C(=O)NNC(=O)c2ccc(C)c(Br)c2)cc1,0,0,-1,-1,-1
COC(=O)[C@]12C[C@H](CC(=O)N3CCN(C(=O)C4CC4)CC3)C(=O)N(CCc3ccc(OC)c(OC)c3)C1=C[C@H](C(C)(C)C)O[C@@H]2C,-2,0,nt,-1,-1
Cn1c(-c2ccc(N)cc2)nc2ccccc21,8,1,1,1,-1
CCN(CC)CCNC(=O)c1cc2c(=O)n(C)c3ccccc3c2s1,6,2,1,6.3*,0
